The record followed here is PubChem BioAssay (NCATS).

The structures appear in SMILES notation. Inconclusive results are not listed. Entries that show only a call come without a potency. Active and inactive are the calls of the source. The call rests on the fitted dose curve; in most records, active means well fitted curve in the direction sought with a large enough effect; inconclusive means small, poorly fitted or top-dose-only effect, or another doubt; inactive means no such curve, though single readings can be large; an effect the other way counts as inactive or inconclusive.

Test [1] deals with Zika virus NS2B-NS3 protease. As to the kind of experiment: Primary screen GU AMC qHTS for Zika virus inhibitors (AID 1347154). Further: nearly all actives have a fitted effect of over 70% in size. In short, it runs like this:
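Unlinked Zika NS2B hydrophilic domain/NS3 protease domain noncovalent complex (25 nM final) in 10 mM Tris-HCl pH 8.0, 0.01% Tween 20, with AMC peptide substrate. Fluorescence (ex 340, em 450 nm) change over 15 min, room temperature; percent inhibition fitted to 4-parameter Hill equation.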

Test [2] concerns Zika virus NS2B-NS3 protease (unlinked complex). As to the kind of experiment: Primary screen GU Rhodamine qHTS for Zika virus inhibitors: Unlinked NS2B-NS3 protease assay (AID 1347159). Further: nearly all actives have a fitted effect of over 60% in size. Further: potency means the concentration at half of the fitted maximal effect. The procedure, abridged: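 Noncovalent NS2B hydrophilic domain–NS3 protease domain complex (25 nM) preincubated 15 min at room temperature with compounds (up to 114 microM) in 10 mM Tris-HCl pH 8.0, 0.01% Tween 20; 1.5 microM Rhodamine110 substrate added, fluorescence change over 15 min fitted to Hill equation.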

Test [3] can be described thus: Confirmatory screen GU Rhodamine qHTS for Zika virus inhibitors qHTS (AID 1347157). Further: potency means the concentration at half of the fitted maximal effect; nearly all actives have a fitted effect of over 70% in size. In short, it runs like this:
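Enzyme 25 nM in Tris-HCl pH 8.0 + 0.01% Tween 20; compounds up to 114 microM, 15 min RT dark; + Rhod110 substrate 1.5 microM; read t0 and 15 min; delta fluorescence → % inhibition → 4-parameter Hill fit.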
Background: qHTS replaces the single test concentration by a dilution series.

As for `Cn1cc(-c2ccncc2)c(-c2ccc(OCc3ccc4ccccc4n3)cc2)n1`, the Potency entry in test [1] and in test [2] was “inactive” in each case.

For `C[C@@H]1COC(Nc2ccc3ncnc(Nc4ccc(OCc5nccs5)c(Cl)c4)c3c2)=N1`, the Potency result in test [1] and in test [2] was “inactive” each time.

As for `COc1cc(C(=O)N2CCC(N3CCN(C)CC3)CC2)ccc1Nc1ncc2c(n1)N(C)c1ccccc1C(=O)N2C`, the Potency entry in test [1] and in test [2] was “inactive” in each case.

As for `NC(=O)c1c(OCc2c(F)cc(Br)cc2F)nsc1NC(=O)NCCCCN1CCCC1`, the Potency result in test [1] and in test [2] was “inactive” in each case.

Turning to `Nc1nc(Nc2ccc(S(N)(=O)=O)cc2)nn1C(=O)c1c(F)cccc1F`, the Potency result in test [1] and in test [2] was “inactive” each time.

Regarding `CN(C1CCc2c(c3ccccc3n2CC(=O)O)C1)S(=O)(=O)c1ccc(F)cc1` (centres undefined), the Potency result in test [1] is “inactive”.

As for `C=CC(=O)N1CCC[C@@H](n2nc(-c3ccc(Oc4ccccc4)cc3)c3c(N)ncnc32)C1`, the Potency entry in test [2] is “inactive”.

In the case of `O=C(O)Cn1nnc(-c2cc(N3CCC(Oc4cc(F)ccc4Br)CC3)no2)n1`, the Potency in test [3] is 27.8 µM (active); in test [2] it was 22.4 µM (active).
